SMILES strings stand for the structures.

Format in all cases: functional
In experiment [1] the target is Solute carrier family 2, facilitated glucose transporter member 1 (Homo sapiens) (UniProt P11166). The experiment can be described thus: ST_JUDE_LEISH: Cytotoxicity at 2uM final concentration against transgenic Leishmania Mexicana promastigotes LmGLUT1 that are glucose transport deficient and complemented with the human glucose transporter GLUT1. Activity is measured by DNA content using SYBR green in vitro.
Chain of Solute carrier family 2, facilitated glucose transporter member 1 (Homo sapiens) (P11166 whole entry): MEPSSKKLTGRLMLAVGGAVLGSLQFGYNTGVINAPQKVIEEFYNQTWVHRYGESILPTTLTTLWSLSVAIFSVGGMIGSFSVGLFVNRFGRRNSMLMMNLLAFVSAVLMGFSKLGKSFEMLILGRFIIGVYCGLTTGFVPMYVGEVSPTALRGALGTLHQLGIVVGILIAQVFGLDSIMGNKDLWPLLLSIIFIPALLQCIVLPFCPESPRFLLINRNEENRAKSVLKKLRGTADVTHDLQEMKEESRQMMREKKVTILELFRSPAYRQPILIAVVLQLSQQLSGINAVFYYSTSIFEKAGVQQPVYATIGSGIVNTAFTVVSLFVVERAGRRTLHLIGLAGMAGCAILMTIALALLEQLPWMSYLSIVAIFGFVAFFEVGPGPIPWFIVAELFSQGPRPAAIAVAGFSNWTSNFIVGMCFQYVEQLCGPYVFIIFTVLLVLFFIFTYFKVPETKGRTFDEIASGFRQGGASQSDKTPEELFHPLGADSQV

Experiment [2] deals with Hexose transporter 1 (Plasmodium falciparum) (UniProt O97467). As to the kind of experiment: ST_JUDE_LEISH: Cytotoxicity at 2uM final concentration against transgenic Leishmania Mexicana promastigotes LmPfHT that are glucose transport deficient and complemented with the Plasmodium falciparum hexose transporter. Activity is measured by DNA content using SYBR green in vitro.

The target in experiment [3] is Glucose transporter (Leishmania mexicana) (UniProt O61059). The experiment can be described thus: ST_JUDE_LEISH: Cytotoxicity at 2uM final concentration against transgenic Leishmania Mexicana promastigotes LmGT2 that are glucose transport deficient and complemented with the L. Mexicana glucose transporter 2. Activity is measured by DNA content using SYBR green in vitro.

By inhibition is commonly meant the drop in the measured response relative to a control, in per cent. In the case of `O=C(NCC1CCN(Cc2ccc(F)cc2)C1)c1cc(-c2cccc(C(F)(F)F)c2)cs1` (configuration not stated), the inhibition is -0.31% in experiment [1], -1.16% in experiment [2] and -6.61% in experiment [3].
The corresponding values for `COCCN1CCC(C(=O)NCC(C)(C)c2nc(-c3ccc(Br)c(O)c3)c(-c3ccncc3)[nH]2)CC1` are 7.2%, 8.02% and 7.22%.
The corresponding values for `O=C(Nc1cc(Cl)ccc1-n1cncn1)C1(c2ccccc2)CC1` are 2.59%, 6.43% and 5.68%.
`Cc1cc(-c2cccc(CNCc3ccc(F)cc3)c2)ccc1S(=O)(=O)NCCN1CCCC1`: the inhibition in experiment [1] is -0.89%; in experiment [2] it was 0.36%; in experiment [3], 0.1%.
